High-throughput results from PubChem BioAssay.
BRCA1 expr up – increases BRCA1 expression; MCF7-BRCA1-FFLuc reporter, luminescence, 48 h; response scale: scaled: vehicle 0%, 10 µM genistein 100%; Potency, µM (series often up to 46.1 µM), without a hit: at the top dose activation, usual class: activators; 1.1% of 380,000 active; note: potency is the fitted concentration of half-maximal effect; nearly all actives have a fitted effect of over 80% in size
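Luminescence from a BRCA1-driven firefly luciferase in MCF7 cells was read after 48 h compound exposure at 37 C. Data normalized against DMSO and a 10microM genistein activation control, then curve-fitted across the titration.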
DRD3 agonist – agonists of human D3 dopamine receptor; D3R DiscoveRx beta-arrestin cells, luminescence, 90 min; 0.58% of 410,000 active; AID 652048; P35462; max activation, %; in the data active = max activation above about 30%; note: 0% is about no effect
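Agonist-mode cell screen: cells plated at 1500/well and incubated overnight at 37 °C, then exposed to library compounds for 90 min at 37 °C. Detection reagent was added for 30–60 min at room temperature, and luminescence was read.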
B2AR arrestin – recruits beta-arrestin to the human beta2-adrenergic receptor; P07550; beta-arrestin recruitment to beta2AR, cell-based reporter; Potency, µM (doses to about 46.1 µM), for the others: at the top dose activation, usual class: activators; 0.02% of 330,000 active;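 note: potency is the fitted concentration of half-maximal effect; 0% = DMSO controls and full agonism = EC100 isoproterenol or metaproterenol; nearly all actives have a fitted effect of over 65% in size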
DRD3 antagonist – D3 dopamine receptor (human) antagonism; P35462; D3R cells, DiscoveRx beta-arrestin luminescence, antagonist mode; stronger effect = lower value; max response, negative = inhibition, %; 2.5% of 360,000 active; in the data active = max response below about -50%; inconclusive = no clear call, values can overlap the other calls; note: % is set by controls: 0 for no effect and ±100 for the full control effect
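Cells expressing the human receptor were seeded at 1500 cells/well, incubated overnight at 37 degrees C in 5% CO2, then exposed to library compounds with dopamine controls for 90 minutes at 37 degrees C before luminescent detection.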
RGS4 inh – blocks human RGS4-accelerated GTP hydrolysis; P49798; Transcreener GDP fluorescence polarization, RGS4-accelerated GTP hydrolysis; Potency, µM (top dose mostly 114 µM), for the others: at the highest dose activity change, negative = inhibition, usual class: inhibitors; 0.039% of 390,000 active; note: potency is the fitted concentration of half-maximal effect; % is set by controls: 0 for no effect and ±100 for the full control effect; nearly all actives have a fitted effect of over 75% in size
Target sequence (P49798 whole entry, looked up): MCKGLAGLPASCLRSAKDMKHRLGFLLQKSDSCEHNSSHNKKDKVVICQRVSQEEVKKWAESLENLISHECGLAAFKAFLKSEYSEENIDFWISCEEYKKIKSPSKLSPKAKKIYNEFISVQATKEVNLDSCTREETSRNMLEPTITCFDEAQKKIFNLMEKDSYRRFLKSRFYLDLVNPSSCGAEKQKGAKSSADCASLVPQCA
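MLSMR compounds (23 nl, pin-transferred) preincubated 10 min at room temperature with a 500nM (2x) first reagent, then RGS4 at 900nM (2x) plus Transcreener GDP mix added; fluorescence polarization (620/688 nm) read before and after 90 min at 30 °C.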
PTHR1 agonist – PTHR1 (human) receptor agonism; Q03431; HEK293 GP2 PTHR1 cells, GloSensor cAMP luminescence, 1 h; Potency, µM (doses to about 115 µM), for the others: at the highest dose activation, usual class: activators; 0.075% of 410,000 active; note: potency is the fitted concentration of half-maximal effect; nearly all actives have a fitted effect of over 55% in size
Target sequence (Q03431 whole entry, looked up): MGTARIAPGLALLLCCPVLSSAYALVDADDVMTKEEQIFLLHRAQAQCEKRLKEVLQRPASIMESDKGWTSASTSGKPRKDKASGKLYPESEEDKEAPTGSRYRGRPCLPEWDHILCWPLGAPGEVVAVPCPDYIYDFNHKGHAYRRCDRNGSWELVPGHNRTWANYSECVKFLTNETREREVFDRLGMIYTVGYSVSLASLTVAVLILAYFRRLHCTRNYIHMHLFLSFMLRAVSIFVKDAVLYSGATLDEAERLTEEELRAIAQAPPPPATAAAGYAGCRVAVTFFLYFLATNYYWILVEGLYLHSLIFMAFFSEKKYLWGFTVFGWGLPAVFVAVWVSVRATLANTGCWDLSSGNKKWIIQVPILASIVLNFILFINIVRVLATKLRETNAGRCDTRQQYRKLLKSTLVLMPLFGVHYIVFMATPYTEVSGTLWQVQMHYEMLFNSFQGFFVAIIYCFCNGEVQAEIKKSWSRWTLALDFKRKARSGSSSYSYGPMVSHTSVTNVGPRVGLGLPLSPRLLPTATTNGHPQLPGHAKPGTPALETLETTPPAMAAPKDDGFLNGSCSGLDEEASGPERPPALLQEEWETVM
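HEK-293-derived GP2 cells expressing PTHR1 and a GloSensor cAMP reporter, 3,000/well, plated overnight, given luciferin plus IBMX (each 0.5 mM as added) for 1 h at 37 °C, then compound for 1 h at 37 °C. Luminescence was read after 15 min at room temperature.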
Active calls of the source: *; i = inactive; u = inconclusive; x = not tested or not shown; [ ] = dose if it differs, or a comment. This is a sample that favours compounds with a hit; in the whole collection about 3.7% have one here. Unless noted, calls come from the whole dose curve; as a rule, active = well fitted curve in the direction sought with a large enough effect; inconclusive = small, poorly fitted or top-dose-only effect, or another doubt; inactive = no such curve, though single readings can be large; an effect the other way counts as inactive or inconclusive.

SMILES | BRCA1 expr up | DRD3 agonist | B2AR arrestin | DRD3 antagonist | RGS4 inh | PTHR1 agonist
O=C(CNC(=O)c1ccc([N+](=O)[O-])cc1)c1ccccc1 | 6.31µM* | 2.2 | -0.5% | -20.8 | 10.6% | i
O=C(COc1ccc2ccccc2c1)Nc1ccccc1C(=O)O | u | -8.1 | -0.1% | 75.8 | -12.2% | i
Cc1ccc2c(c1)-c1c(cnn1CC(=O)N1CCN(c3ccccc3F)CC1)CO2 | 5.3% | 3.3 | x | x | -16.2% | i
CCc1nc2c(OCCC3CCCCC3)cccn2c1N(C)C(=O)C(C)C | -31.0% | -20.0 | x | u | x | i
COC(=O)c1c(-c2ccc(SC)cc2)sc2ccc(OC)cc12 | u | 37.8* | 0.5% | 16.1 | 30.8% | -75.3%
CC(=O)N1CCCc2cc(S(=O)(=O)N3CCCC(C(=O)NC(C)C)C3)ccc21 (stereo unspecified) | x | -2.1 | x | x | -0.1% | -13.8%
Cc1ccc(SCc2cn3ccccc3n2)cc1 | u | -14.4 | 0.0% | -1.9 | -27.3% | -10.5%
Cc1ccc2nc(-c3ccccc3)c(Cc3ccccc3C(F)(F)F)n2c1 | 2.51µM* | -17.6 | x | -54.2* | x | -45.0%
CCc1nc2c(OCCC3CCCCC3)cccn2c1N(C)C(=O)c1ccc(C)cc1 | -38.1% | -18.2 | x | -55.6* | x | -11.7%
c1ccc(-c2oc3ncnc(NCCCN4CCOCC4)c3c2-c2ccccc2)cc1 | -48.3% | -1.6 | 0.0% | -64.8* | -44.1% | i
CC(C(=O)Nc1ccccc1C(F)(F)F)N1CCN(C)CC1 (stereo unspecified) | -7.6% | 2.0 | -0.9% | 1.1 | 16.0% | i
N#CCC(=O)N/N=C\c1cc(Br)ccc1OC/C=C/c1ccccc1 | 8.91µM* | 4.7 | -1.0% | 0.5 | 6.5% | i
CC1(C(=O)NS(=O)(=O)c2ccccc2Cl)CCN1C(=O)Cc1cccc2ccccc12 (stereo unspecified) | 1.1% | -2.6 | x | -6.2 | x | u
Cc1ccc(S(=O)(=O)N2[C@@H](c3ccc(C(C)(C)C)cc3)C(C(=O)O)=CC[C@H]2c2ccc(Cl)cc2)cc1 | -16.4% | 9.8 | -0.1% | -10.7 | -0.1% | i
CN(Cc1ccccc1)C(=O)c1cccc(NC(=O)Cc2ccc(NC(=O)C3CCCN(C(=O)C4CCCC4)C3)cc2)c1 (stereo unspecified) | -23.0% | -16.3 | x | 10.4 | 9.1% | -25.1%
COc1ccc(-n2nc3cc(C)c(NC(=O)CC(C)C)cc3n2)cc1 | x | x | -0.4% | x | x | x
CCOC(=O)Cc1nn(Cc2nc(-c3ccc(C#N)cc3)cs2)c(=O)c2ccccc12 | -75.8% | 30.5* | 0.1% | 18.7 | -26.4% | -42.2%
CC(C)(C)OC(=O)N[C@H](C(=O)OC(C)(C)C)c1ccc(C(F)(F)F)cc1 | -13.9% | -0.1 | -1.4% | -19.6 | 22.1% | -28.0%
Cc1ccc(Cc2ccc(C(=O)NNC(N)=S)o2)cc1 | 71.0% | 2.6 | -0.1% | -13.6 | u | 10.4%
CCN1CCN(S(=O)(=O)c2ccc(Cl)c(C(=O)N(CC)CC(=O)Nc3ccc(OC)cc3)c2)CC1 | -19.3% | 2.3 | -0.1% | -163.0* | -4.2% | -2.2%
Cc1ccc(OCCCCN2CCCCC2)cc1 | 19.3% | -5.9 | -0.8% | -13.0 | 16.7% | i
Cc1ccc(NC(=O)c2ccc(CN3CCc4ccccc4C3)cc2)cc1 | 37.9% | -11.3 | 0.2% | -85.1* | -16.9% | -39.1%
O=C(Nc1ccc(C(=O)O)cc1)/C(=C\c1ccc2c(c1)OCO2)NC(=O)c1ccc(Br)o1 | -6.0% | 4.6 | 0.1% | 6.4 | u | i
O=C(N/N=C/c1cc(Cl)cc([N+](=O)[O-])c1O)c1ccc2c(c1)OCO2 | -30.3% | -26.0 | -0.9% | -67.3* | 34.0% | -30.2%
CCN(CC)C(=O)[C@H]1CC(CC(=O)NCCC2=CCCCC2)C(=O)N2CCc3c([nH]c4ccc(OC)cc34)[C@]12C (stereo partly specified) | -23.3% | 41.0* | -0.2% | 0.0 | -12.7% | -15.1%
SMILES | BRCA1 expr up | DRD3 agonist | B2AR arrestin | DRD3 antagonist | RGS4 inh | PTHR1 agonist
Cc1ccc(C(=O)c2cc([N+](=O)[O-])ccc2N2CC(C)OC(C)C2)cc1 (stereo unspecified) | -44.9% | -7.2 | -0.1% | u | u | -51.1%
Brc1ccccc1OCCCN1CCOCC1 | 74.7% | -66.4 | 0.2% | -50.6* | 36.1% | i
CC(=O)/C(C(=N)N1CCN(c2cccc(Cl)c2)CC1)=C(\C)O | -0.9% | -22.1 | -0.1% | -0.4 | -3.9% | i
CCOC(=O)C1(Cc2ccccc2C)CCCN(C(=O)COC)C1 (stereo unspecified) | 60.2% | -0.3 | 0.1% | -12.9 | -0.6% | 23.5%
O=C(CN1CCN(c2ccccc2F)CC1)c1c[nH]c2ccc(F)cc12 | -16.5% | -3.5 | -0.6% | -10.3 | -30.0% | i
COC(=O)Cc1c(OC)ccn(CCc2c[nH]c3ccccc23)c1=O | 2.24µM* | 2.4 | -0.4% | 1.6 | -7.1% | -10.9%
O=S(=O)(NCCc1c[nH]c2ccccc12)c1ccc(F)cc1 | 9.5% | 5.5 | x | 38.3 | -24.2% | i
O=C1NC(=O)C2(COC(c3cccc([N+](=O)[O-])c3)OC2)S1 (stereo unspecified) | 0.0% | 3.4 | 0.1% | -3.0 | -48.9% | -1.7%
C[C@H]1CCC[C@]2(O[C@H](CCO)C[C@H](O)[C@H]2O)O1 | -7.7% | 37.4* | x | 11.0 | 2.5% | i
CCn1c(C(=O)NCc2ccccc2Br)cc2oc3ccccc3c21 | 25.8% | 41.9* | x | x | 24.0% | i
CC(=O)Nc1cccc(C(=O)/C=C/c2ccc(F)cc2)c1 | -53.7% | -14.3 | -0.2% | -14.3 | -42.2% | -31.2%
CN(CCO)c1ccc2c(c1)OC[C@H](Cc1ccccc1)NS2(=O)=O | -0.2% | 1.8 | x | 8.8 | x | -35.9%
CC(=O)c1cccc(NC(=O)CN2C(=O)CN(C)C(=O)c3ccccc32)c1 | x | 2.2 | x | x | 25.0% | i
O=C(Nc1ccccc1C(=O)O)c1cccc(C(=O)Nc2ccccc2C(=O)O)c1 | 10.7% | 30.4* | 0.5% | 102.4 | 12.5% | -12.5%
CCOC(=O)c1c(CN2CCN(C)CC2)n(-c2ccccc2)c2cc(Br)c(O)cc12 | -13.5% | -18.3 | 0.0% | -64.0* | -3.1% | i
CN1CCN(NC(=O)CN2C(=O)/C(=C/c3ccccc3Cl)SC2=S)CC1 | 2.2% | -4.2 | -0.2% | -64.5* | -33.8% | -1.8%
COC(=O)N/N=C\c1ccccc1OC/C=C/c1ccccc1 | 11.2µM* | -26.4 | -0.3% | -10.2 | 8.7% | i
CC1(C)C(=O)N(CCN2CCC(C(=O)c3ccc(F)cc3)CC2)c2ccccc21 | -30.3% | -82.4 | 0.4% | -84.3* | 11.1%[56.9 µM] | -90.3%
CC(C)CCN(C(=O)c1ccncc1)c1c(N)n(Cc2ccccc2)c(=O)[nH]c1=O | -15.8% | 3.7 | 0.5% | 18.2 | -10.9% | i
O=C(CCSc1ccccc1)NC1CCCCCC1 | 7.08µM* | -2.8 | 0.3% | 6.4 | -1.3% | -30.3%
O=C(CSCc1cnn(-c2ccccc2)c1-n1cccc1)NCc1cccc(Cl)c1 | x | -12.8 | x | x | -28.7% | -33.1%
